PRMT1 inh = PRMT1 (human) inhibition, primary screen; Q99873; 370,000 compounds, 1.3% hits; recombinant PRMT1, activity-based probe fluorescence polarization; inhibition, % at 2.79 µM;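 active means inhibition above about 21% made by adding two undisclosed values, limit read from the data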
ALR H2O2 inh = blocks human ALR sulfhydryl oxidase activity; AID 485317; purified ALR, DTT oxidation, H2O2 HRP-luminol luminescence; 290,000 compounds, 3.8% hits; inhibition, % (no concentration beside the values); P55789;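 active means mean replicate inhibition above about 79%, with every replicate also reaching it, limit read from the data; inconclusive means only one of the two criteria met; inactive means mean below limit and not every replicate reaching it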
ABHD5 PLIN5 PPI = inhibitors of human ABHD5-perilipin-5 interaction; Split G. princeps luciferase complementation, luminescence, 4 h; Q00G26+Q8WTS1; inhibition, % at 4 µM; 360,000 compounds, 0.78% hits;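 active means inhibition above the mean inhibition across every tested compound plus 3 SD, cut at about 22% in these data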;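 further: 0% = DMSO only wells and the 100% control is not disclosed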
Rtt109 HAT inh = inhibitors of Candida albicans Rtt109/Vps75 histone acetyltransferase | purified Rtt109/Vps75, ThioGlo CoA-SH fluorescence, 4 h | inhibition, % at 34.9 µM | 330,000 compounds, 0.16% hits | AID 540336;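 active means inhibition of at least 50% in every replicate; inconclusive means best replicate reaches 50% inhibition but some replicates fall short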
rCAG binder = molecules binding r(CAG) RNA repeats; AID 651821; 370,000 compounds, 1.3% hits; r(CAG) RNA repeat, TO-PRO-1 dye displacement fluorescence; inhibition, % at 3 µM;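 active means inhibition above the plate cutoff, the mean of all test compounds on that plate plus 3 SD, cut at about 35% in these data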;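 further: 0% = DMSO alone and 100% = 100 µM mitoxantrone as full dye displacement; higher means more dye released from RNA so lower well fluorescence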
LANA-H2B inh = blocks KSHV LANA binding to histone H2A/H2B | Q9QR71 | cell-free LANA-H2A/H2B peptide, fluorescence polarization | inhibition, % (no concentration beside the values) | 320,000 compounds, 0.6% hits | AID 2629; in the data active means inhibition mostly above about 10%, no sharp cut-off; inactive means mostly below about 6.7%
Numbers without * were called inactive; ? = inconclusive; . = not tested or not shown. Most compounds without a hit are left out; they make up all but 5.9% or so of the library.

SMILES | PRMT1 inh | ALR H2O2 inh | ABHD5 PLIN5 PPI | Rtt109 HAT inh | rCAG binder | LANA-H2B inh
COc1ccc(N(CC(=O)Nc2cccc(N(C)S(C)(=O)=O)c2)S(=O)(=O)c2ccc(F)cc2)cc1 | -2 | 7 | 2 | 21 | 13 | 152*
Cc1ccc(-c2cc(C(=O)Nc3c(C)n(C)n(-c4ccccc4)c3=O)[nH]n2)c(O)c1C | 0 | 97* | 2 | 17 | 1 | 2
CCOC(=O)C(=Cc1ccc(-c2ccsc2C(=O)OC)o1)C(=O)OCC | 1 | . | 0 | 15 | 1 | 2
COc1ccc(/C=N/NC(=O)c2ccncc2)cc1CN1CCN(c2ccc(F)cc2)CC1 | 2 | 99* | 6 | 9 | -7 | -1
CC(NC(=O)CSc1nc2c(c(C(F)(F)F)n1)CCc1ccccc1-2)c1ccccc1 (centres undefined) | -4 | -12 | 8 | -2 | -4 | -1
Cc1ccc(N(C)S(=O)(=O)c2cccc(C(=O)Nc3nnc(C4CC4)s3)c2)cc1 | -1 | 95* | -1 | -9 | 2 | -2
CCOC(=O)[C@@]12CN(C(=O)OC(C)(C)C)CC=C1N(Cc1ccc(OC)cc1)C(=O)[C@H]2CC(=O)NCc1ccccc1 | 0 | . | . | . | 5 | .
COc1ccc(N2CCN(C(=O)CCNS(=O)(=O)c3ccccc3)CC2)cc1 | -2 | 98* | -8 | -3 | -4 | -1
O=C(NCC1CCCO1)c1cc(-c2ccncc2)nc2ccccc12 (centres undefined) | 1 | . | -3 | 5 | -2 | .
CCCNC(=O)C1(C)CCN(C(=O)c2cc(F)cc(F)c2)C1 (centres undefined) | -3 | . | 1 | . | 3 | .
COc1ccc(/C=N/NC(=O)CSCC(=O)Nc2ccccc2)cc1OC | 2 | -3 | -5 | -4 | -1 | 1
COCCCn1c(=O)cc(C)[nH]c1=S | 4 | . | 6 | 5 | 0 | 15*
COc1cccc(/C=N/NC(=O)CNC(=O)c2cccnc2)c1O | 4 | 92* | -6 | 6 | -3 | -3
COc1cccc(/C=N/N2C(=O)NC3(CCCCC3)C2=O)c1O | -1 | 84* | 2 | -3 | -2 | 0
CCOc1ccc(-c2nc(-c3cccs3)c(CC(=O)O)s2)cc1OC | -2 | 89* | 1 | -15 | 20 | 1
O=C(/C=C/c1ccc(Br)o1)Nc1nccs1 | 1 | . | 8 | 8 | 4 | 19*
CCNC(=O)C1(C)CCN(C(=O)c2ccccc2OC)C1 (centres undefined) | -1 | . | 2 | . | 0 | .
CCNC(=O)C1(C)CCCN1C(=O)c1ccc(C#N)cc1 (centres undefined) | -9 | . | 3 | . | 2 | .
CC1=CC2=NC(=O)CC(C)(C(=O)N(CC(=O)NC3CCCC3)c3ccccc3C)N2C=C1 (centres undefined) | -2 | -8 | -10 | 7 | 4 | 11*
CCC(=O)NC(C)C(c1cccs1)N1CCN(c2ccccc2)CC1 (centres undefined) | -5 | 99* | -3 | 2 | -8 | 0
O=C(c1ccc(F)cc1F)N1CCCC(c2nc(-c3ccc(F)cc3)no2)C1 (centres undefined) | -2 | -28 | 6 | 4 | -6 | 7
CC(=O)NNc1nc(-c2ccc(NC(C)=O)cc2)cs1 | 2 | 99* | -22 | 23 | 2 | 3
CC1=C(C(=O)N2CCCCCC2)CC(CC(=O)NCCCCc2ccccc2)C(=O)N1CCC1=CCCCC1 (centres undefined) | 0 | . | 8 | . | 2 | .
O=C(COC(=O)CSc1ccc([N+](=O)[O-])cc1)NCC1CCCO1 (centres undefined) | 12 | 99* | -10 | 2 | -3 | 3
CCNC(=O)NC(=O)CSc1nnc(-c2c[nH]c3ccccc23)o1 | 0 | 13 | 4 | 51* | 3 | 3
SMILES | PRMT1 inh | ALR H2O2 inh | ABHD5 PLIN5 PPI | Rtt109 HAT inh | rCAG binder | LANA-H2B inh
CC(C)C[C@H](NC(=O)CCCn1nnc2ccccc2c1=O)C(=O)O | 3 | -2 | -3 | -5 | 3 | 0
CC(C)(C)[C@]1(O)CCN2C[C@H]3c4ccccc4CCc4cccc(c43)[C@@H]2C1 | -2 | -21 | -2 | 21 | 1 | 24*
C#CCNC(=O)C[C@@H]1C(=O)N(Cc2ccc(OC)cc2)C2=CCN(C(=O)OC(C)(C)C)C[C@]21C(=O)OCC | -1 | . | . | . | 2 | .
CCOC(=O)CC1(C)Oc2ccccc2N1S(=O)(=O)c1ccc(C)cc1 (centres undefined) | -8 | . | -1 | . | 1 | .
CCC(c1nc2ccccc2[nH]1)n1c(-c2ccc3cc[nH]c3c2)nc2ccccc21 (centres undefined) | 6 | . | . | . | 14 | .
O=C(c1cccnc1Cl)N1CCC(Oc2cccnc2)CC1 | -2 | . | . | . | 0 | .
CCCCn1c(N)c(N(CC(C)C)C(=O)C2CCN(S(=O)(=O)c3ccc(C)cc3)CC2)c(=O)[nH]c1=O | 2 | -1 | -8 | 3 | 1 | 1
CC(C)C(C(=O)NCc1ccccc1)N1CCN(C(=O)C2CCCO2)CC1 (centres undefined) | -5 | . | -5 | . | 1 | .
COCCCNC(=O)C[C@H]1C[C@@]2(C(=O)OC)C(=C[C@H](C3CCCC3)O[C@@H]2C)N(Cc2cccc3ccccc23)C1=O | -7 | . | . | . | 1 | .
Cc1ccccc1CN1CCN(C(=O)[C@H]2O[C@@H](n3cnc(C(N)=O)n3)[C@H](O)[C@@H]2O)CC1 | -1 | . | . | . | 1 | .
Cc1[nH]n(-c2ccccc2)c(=O)c1C=NC1CCCCC1 | -1 | 2 | 1 | 59* | -4 | -3
O=C(c1ccc([N+](=O)[O-])cc1)N1CCSC1c1ccccc1Cl (centres undefined) | -3 | -54 | 0 | 6 | -1 | 5
CN(C)CCCNC(=O)C[C@H]1C[C@H](C(=O)N2CCCCC2)[C@@]2(CCc3ccccc3)c3[nH]c4ccc(Cl)cc4c3CCN2C1=O | 1 | . | 22* | 1 | 9 | .
CC(=O)c1cc(NC(=O)c2ccc(C)cc2)c(=O)oc1/C=C/N(C)C | 4 | 22 | 2 | 2 | -2 | 8
CC(C)c1ccc(/C=c2\sc3nc(-c4ccncc4)nn3c2=O)cc1 | 2 | 87* | 2 | 2 | 26 | -5
NC(Cc1ccc(Cl)cc1)c1csc(NC(=O)Nc2ccccc2-c2ccccc2)n1 (centres undefined) | -7 | . | 0 | . | 18 | .
COC(=O)CCC(=O)c1ccc(OC)c(Cl)c1 | . | -3 | . | . | . | 3
O=C(CCS(=O)(=O)c1ccccc1)NCc1ccccc1 | 1 | 22 | -3 | 22 | 0 | 37*
O=C(O)c1[nH]c2ccccc2c1NS(=O)(=O)Cc1ccccc1 | 1 | 99* | -6 | 8 | 18 | 3
Cc1c(C(=O)NCc2ccc3c(c2)OCCO3)sc(=O)n1Cc1ccc2c(c1)OCO2 | 1 | . | -6 | . | 1 | .
O=C(O)c1cccc(-c2noc(-c3cccc(Cl)c3)n2)c1 | 1 | 33 | -4 | -24 | 2 | 2
Cc1cccc(CN2CCN(C3CN(Cc4cn(Cc5ccc(C(F)(F)F)cc5)nn4)S(=O)(=O)C3)CC2)c1 (centres undefined) | 1 | . | . | . | -2 | .
Cc1ccc(-c2nc(CS(=O)CC(=O)N3CCN(c4ccccc4)CC3)c(C)o2)cc1 (centres undefined) | -3 | 98* | 2 | -2 | -5 | -6
Cc1cc(C)c2ccc(N)nc2c1O | -3 | 91* | 3 | 9 | -1 | -2
O=S1(=O)c2c(cccc2N2CC[C@H](O)C2)OCCCN1C1CC1 | 4 | . | . | . | 5 | .
O=C(NCc1ccco1)c1ccc2c(c1)N(Cc1ccc(Cl)cc1)CCS2 | 0 | 73 | 2 | -1 | 0 | -1
OC(c1ccccc1)(c1ccccc1)C1CCN(CCCOc2ccc(-c3ccc(F)cc3F)cc2)CC1 | 2 | . | . | . | 8 | .

Compound activity (PubChem BioAssay)
